Experimental data published in the supplement of paper PMC10849652.
Of roughly 7,900 targets only a part is listed; those with a hit were picked by preference. About 0.6% of all pairs of compound and target were hits.

Assays:
Test in all cases: log2 fold change, soluble protein after heating vs DMSO (PISA); higher = thermal stabilisation; K562 cells, 10 uM, 30 min; active = over 0.2 and 3.5 SD of the protein, either way, in both replicates (recomputed)
YWHAB = YWHAB (UniProt P31946)
Outline: (§1)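 Aliquots of K562 cells (2×10^6 cells/mL) treated with 10 μM compound for 30 min were heated for 3 min over 48°C-58°C. After pooling and extraction in PBS with 0.5% NP-40 at 4°C, soluble protein from a 21,000xg, 90 min spin was quantified by TMTpro 16plex LC-MS/MS with channel sums equalised. Thermal stability is expressed against control samples, from duplicates, as a log2 fold change.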

YWHAQ = YWHAQ (UniProt P27348)
Outline: as §1

YWHAZ [1] = biological target: YWHAZ (UniProt P63104)
Outline: as §1

YY1 = YY1 (UniProt P25490)
Outline: as §1

ZADH2 = ZADH2 (UniProt Q8N4Q0)
Outline: as §1

ZBTB21 = ZBTB21 (UniProt Q9ULJ3)
Outline: as §1

ZBTB43 = ZBTB43 (UniProt O43298)
Outline: as §1

ZC3H18 = ZC3H18 (UniProt Q86VM9)
Outline: as §1

ZC3H8 = ZC3H8 (UniProt Q8N5P1)
Outline: as §1

ZC3HC1 = ZC3HC1 (UniProt Q86WB0)
Outline: as §1

ZCCHC9 = ZCCHC9 (UniProt Q8N567)
Outline: as §1

ZDHHC17 = ZDHHC17 (UniProt Q8IUH5)
Outline: as §1

ZDHHC20 = ZDHHC20 (UniProt Q5W0Z9)
Outline: as §1

ZDHHC5 = ZDHHC5 (UniProt Q9C0B5)
Outline: as §1

ZDHHC6 = ZDHHC6 (UniProt Q9H6R6)
Outline: as §1

ZDHHC7 isoform 2 = ZDHHC7 isoform 2 (UniProt Q9NXF8)
Outline: as §1

ZDHHC8 isoform 3 = ZDHHC8 isoform 3 (UniProt Q9ULC8)
Outline: as §1

ZBTB17 isoform 2 = ZBTB17 isoform 2 (UniProt Q13105)
Outline: as §1

YWHAZ [2] = biological target: YWHAZ (UniProt E7ESK7)
Outline: as §1

ZCCHC17 = ZCCHC17 (UniProt Q9NP64)
Outline: as §1

Measured: log2 fold change

ZC3H18, sequence (Q86VM9 whole entry, looked up): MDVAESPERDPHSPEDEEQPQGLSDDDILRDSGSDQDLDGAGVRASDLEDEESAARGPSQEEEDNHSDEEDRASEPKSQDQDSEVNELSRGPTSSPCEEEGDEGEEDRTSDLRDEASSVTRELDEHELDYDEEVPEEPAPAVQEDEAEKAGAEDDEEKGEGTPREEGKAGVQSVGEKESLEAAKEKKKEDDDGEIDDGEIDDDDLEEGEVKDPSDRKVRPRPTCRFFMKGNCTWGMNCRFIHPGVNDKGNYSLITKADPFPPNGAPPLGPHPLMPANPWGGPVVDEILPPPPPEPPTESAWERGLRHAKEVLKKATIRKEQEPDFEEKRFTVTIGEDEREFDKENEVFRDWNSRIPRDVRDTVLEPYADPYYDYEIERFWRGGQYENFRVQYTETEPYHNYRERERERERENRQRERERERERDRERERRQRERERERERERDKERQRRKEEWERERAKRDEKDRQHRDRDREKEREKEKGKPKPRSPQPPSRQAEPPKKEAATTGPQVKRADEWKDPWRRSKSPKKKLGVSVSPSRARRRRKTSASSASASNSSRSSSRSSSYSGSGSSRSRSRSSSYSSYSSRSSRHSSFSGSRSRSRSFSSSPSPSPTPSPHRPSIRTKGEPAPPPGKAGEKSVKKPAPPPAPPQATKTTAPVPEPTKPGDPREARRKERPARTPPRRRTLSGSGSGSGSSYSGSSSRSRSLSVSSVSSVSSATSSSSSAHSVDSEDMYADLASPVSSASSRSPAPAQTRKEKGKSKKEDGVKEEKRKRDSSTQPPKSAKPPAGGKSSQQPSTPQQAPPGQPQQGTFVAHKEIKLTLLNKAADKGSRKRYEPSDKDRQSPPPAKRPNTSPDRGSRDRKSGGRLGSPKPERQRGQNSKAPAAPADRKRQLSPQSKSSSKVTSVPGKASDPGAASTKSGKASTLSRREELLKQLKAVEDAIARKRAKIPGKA
ZCCHC9, sequence (Q8N567 whole entry, looked up): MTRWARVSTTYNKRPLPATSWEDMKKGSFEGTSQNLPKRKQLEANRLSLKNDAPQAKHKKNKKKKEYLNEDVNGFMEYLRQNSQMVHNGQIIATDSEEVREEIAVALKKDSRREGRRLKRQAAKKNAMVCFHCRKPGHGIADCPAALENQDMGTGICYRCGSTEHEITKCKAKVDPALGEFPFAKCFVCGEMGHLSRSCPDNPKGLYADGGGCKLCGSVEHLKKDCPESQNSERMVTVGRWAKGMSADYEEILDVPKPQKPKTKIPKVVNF
ZDHHC7 isoform 2, sequence (Q9NXF8 whole entry, looked up, canonical isoform): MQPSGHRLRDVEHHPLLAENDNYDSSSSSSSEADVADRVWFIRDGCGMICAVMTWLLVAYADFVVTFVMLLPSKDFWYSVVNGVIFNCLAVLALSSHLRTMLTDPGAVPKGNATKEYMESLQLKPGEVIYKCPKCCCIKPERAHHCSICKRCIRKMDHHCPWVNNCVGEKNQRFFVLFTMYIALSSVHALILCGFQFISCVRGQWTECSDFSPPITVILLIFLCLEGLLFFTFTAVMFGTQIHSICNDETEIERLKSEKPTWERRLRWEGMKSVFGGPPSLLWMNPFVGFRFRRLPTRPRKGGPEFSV
ZDHHC5, sequence (Q9C0B5 whole entry, looked up): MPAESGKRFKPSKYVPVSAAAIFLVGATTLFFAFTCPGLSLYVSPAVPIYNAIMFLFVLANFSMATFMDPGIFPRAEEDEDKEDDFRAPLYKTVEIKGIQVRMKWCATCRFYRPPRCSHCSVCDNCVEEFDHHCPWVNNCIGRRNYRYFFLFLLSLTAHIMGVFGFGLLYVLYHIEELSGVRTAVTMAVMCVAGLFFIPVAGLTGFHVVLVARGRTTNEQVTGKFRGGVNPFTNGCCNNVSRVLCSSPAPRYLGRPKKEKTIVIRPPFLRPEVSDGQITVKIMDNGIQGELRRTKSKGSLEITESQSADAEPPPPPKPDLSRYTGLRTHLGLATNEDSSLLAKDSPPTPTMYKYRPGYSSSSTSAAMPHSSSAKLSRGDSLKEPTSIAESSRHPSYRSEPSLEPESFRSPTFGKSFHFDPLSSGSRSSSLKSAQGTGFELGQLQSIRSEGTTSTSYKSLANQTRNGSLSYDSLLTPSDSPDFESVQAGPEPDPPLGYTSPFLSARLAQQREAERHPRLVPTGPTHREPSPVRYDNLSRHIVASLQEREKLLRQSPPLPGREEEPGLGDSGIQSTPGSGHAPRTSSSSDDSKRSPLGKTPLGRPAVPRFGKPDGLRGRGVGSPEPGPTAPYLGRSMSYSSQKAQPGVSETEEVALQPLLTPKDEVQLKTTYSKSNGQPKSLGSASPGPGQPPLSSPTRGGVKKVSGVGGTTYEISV
ZC3HC1, sequence (Q86WB0 whole entry, looked up): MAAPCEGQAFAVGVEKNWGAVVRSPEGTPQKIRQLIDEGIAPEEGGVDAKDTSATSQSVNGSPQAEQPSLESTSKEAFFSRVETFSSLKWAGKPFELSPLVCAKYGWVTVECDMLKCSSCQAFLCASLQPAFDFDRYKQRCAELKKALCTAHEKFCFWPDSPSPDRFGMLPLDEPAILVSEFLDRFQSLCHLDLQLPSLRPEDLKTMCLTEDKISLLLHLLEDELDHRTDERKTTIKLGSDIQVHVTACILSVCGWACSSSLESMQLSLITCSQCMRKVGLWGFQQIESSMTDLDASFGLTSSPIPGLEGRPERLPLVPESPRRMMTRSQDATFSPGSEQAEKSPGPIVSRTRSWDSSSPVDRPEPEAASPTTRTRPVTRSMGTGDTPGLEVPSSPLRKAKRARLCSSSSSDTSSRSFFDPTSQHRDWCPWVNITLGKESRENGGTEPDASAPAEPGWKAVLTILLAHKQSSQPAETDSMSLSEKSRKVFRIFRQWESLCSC
YWHAB, sequence (P31946 whole entry, looked up): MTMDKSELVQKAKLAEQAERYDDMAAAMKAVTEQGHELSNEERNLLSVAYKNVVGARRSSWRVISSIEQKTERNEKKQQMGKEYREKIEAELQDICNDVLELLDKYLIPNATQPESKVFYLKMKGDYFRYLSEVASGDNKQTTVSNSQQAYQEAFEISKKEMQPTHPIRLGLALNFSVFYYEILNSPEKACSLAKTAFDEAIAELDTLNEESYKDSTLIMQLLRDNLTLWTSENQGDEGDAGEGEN
ZDHHC6, sequence (Q9H6R6 whole entry, looked up): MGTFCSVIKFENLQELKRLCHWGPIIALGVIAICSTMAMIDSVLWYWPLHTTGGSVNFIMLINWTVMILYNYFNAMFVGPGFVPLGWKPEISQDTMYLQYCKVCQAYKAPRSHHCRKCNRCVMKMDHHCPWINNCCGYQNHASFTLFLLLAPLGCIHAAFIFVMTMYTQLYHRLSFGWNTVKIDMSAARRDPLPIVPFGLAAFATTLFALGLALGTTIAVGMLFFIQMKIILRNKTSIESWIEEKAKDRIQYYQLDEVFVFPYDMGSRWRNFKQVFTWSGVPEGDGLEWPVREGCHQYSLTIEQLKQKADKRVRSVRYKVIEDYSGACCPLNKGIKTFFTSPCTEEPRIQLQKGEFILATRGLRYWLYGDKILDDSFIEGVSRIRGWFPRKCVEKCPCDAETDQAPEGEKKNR
YWHAZ (UniProt P63104), sequence (P63104 whole entry, looked up): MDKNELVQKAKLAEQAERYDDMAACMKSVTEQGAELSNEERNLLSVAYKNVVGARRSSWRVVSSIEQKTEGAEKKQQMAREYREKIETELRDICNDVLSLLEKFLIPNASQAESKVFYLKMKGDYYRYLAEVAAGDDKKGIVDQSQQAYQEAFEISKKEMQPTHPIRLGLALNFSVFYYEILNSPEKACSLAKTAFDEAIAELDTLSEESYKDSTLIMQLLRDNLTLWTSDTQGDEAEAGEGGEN
ZBTB43, sequence (O43298 whole entry, looked up): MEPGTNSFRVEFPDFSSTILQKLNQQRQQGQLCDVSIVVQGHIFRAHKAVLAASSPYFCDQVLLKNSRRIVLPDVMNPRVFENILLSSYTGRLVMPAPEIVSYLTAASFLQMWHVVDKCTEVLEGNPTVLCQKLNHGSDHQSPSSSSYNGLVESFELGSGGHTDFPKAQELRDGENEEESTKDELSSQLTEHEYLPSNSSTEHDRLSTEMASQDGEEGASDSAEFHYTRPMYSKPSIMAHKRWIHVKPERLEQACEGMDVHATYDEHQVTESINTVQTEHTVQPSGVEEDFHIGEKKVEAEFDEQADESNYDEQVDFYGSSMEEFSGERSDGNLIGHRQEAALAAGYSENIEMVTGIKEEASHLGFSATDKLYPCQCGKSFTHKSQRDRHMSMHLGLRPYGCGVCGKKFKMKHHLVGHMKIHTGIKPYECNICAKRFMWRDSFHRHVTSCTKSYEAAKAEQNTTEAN
ZC3H8, sequence (Q8N5P1 whole entry, looked up): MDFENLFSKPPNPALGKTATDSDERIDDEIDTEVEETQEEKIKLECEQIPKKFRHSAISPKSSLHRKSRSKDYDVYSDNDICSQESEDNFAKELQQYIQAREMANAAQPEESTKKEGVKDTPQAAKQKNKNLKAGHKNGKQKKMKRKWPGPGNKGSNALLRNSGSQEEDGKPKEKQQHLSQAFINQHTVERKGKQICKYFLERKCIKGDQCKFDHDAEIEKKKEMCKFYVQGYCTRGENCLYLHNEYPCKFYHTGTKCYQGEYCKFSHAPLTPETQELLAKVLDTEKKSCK
ZCCHC17, sequence (Q9NP64 whole entry, looked up): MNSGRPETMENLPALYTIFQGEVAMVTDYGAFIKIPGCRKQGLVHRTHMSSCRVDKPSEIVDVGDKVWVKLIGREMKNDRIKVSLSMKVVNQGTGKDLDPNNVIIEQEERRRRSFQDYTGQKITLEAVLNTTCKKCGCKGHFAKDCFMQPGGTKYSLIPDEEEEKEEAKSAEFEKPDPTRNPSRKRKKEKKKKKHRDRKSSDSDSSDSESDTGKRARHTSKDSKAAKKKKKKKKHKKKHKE
YWHAQ, sequence (P27348 whole entry, looked up): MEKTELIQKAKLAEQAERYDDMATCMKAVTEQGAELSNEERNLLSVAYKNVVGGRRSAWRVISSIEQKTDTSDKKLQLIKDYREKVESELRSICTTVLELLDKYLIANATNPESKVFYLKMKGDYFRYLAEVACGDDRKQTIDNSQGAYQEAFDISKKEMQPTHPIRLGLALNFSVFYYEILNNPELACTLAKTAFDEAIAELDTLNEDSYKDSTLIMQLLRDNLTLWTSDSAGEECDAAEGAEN

O=C(CCCCCCC(=O)Nc1ccccc1)NO [vorinostat]
inactive: YWHAB -0.02 | YWHAQ 0.39 | YWHAZ [1] -0.013 | YY1 0.134 | ZADH2 0.002 | ZBTB21 0.079 | ZBTB43 -0.005 | ZC3H18 0.091 | ZC3H8 -0.039 | ZC3HC1 0.04 | ZCCHC9 -0.065 | ZDHHC17 -0.079 | ZDHHC20 -0.021 | ZDHHC5 -0.02 | ZDHHC6 -0.108 | ZDHHC7 isoform 2 0.006

Cc1nc(Nc2n[nH]c3c2CN(C(=O)N[C@H](CN(C)C)c2ccccc2)C3(C)C)c2sccc2n1
inactive: YWHAB -0.002 | YWHAQ -0.033 | YWHAZ [1] -0.015 | ZADH2 -0.127 | ZBTB21 -0.093 | ZBTB43 0.043 | ZC3H18 -0.145 | ZC3H8 0.081 | ZC3HC1 -0.103 | ZCCHC9 0.159 | ZDHHC17 -0.012 | ZDHHC20 -0.02 | ZDHHC5 -0.037 | ZDHHC7 isoform 2 0.046 | ZDHHC8 isoform 3 0.013
active: YY1 -0.304

CCn1cc(-c2ccnc3[nH]c(-c4cccc(CN(C)C)c4)cc23)c(-c2ccc(NC(=O)N(C)C)cc2)n1
inactive: YWHAB 0.014 | YWHAQ 0.143 | YWHAZ [1] -0.042 | YY1 0.002 | ZADH2 0.13 | ZBTB21 -0.073 | ZBTB43 0.028 | ZC3H18 0.068 | ZC3H8 0.092 | ZC3HC1 -0.125 | ZCCHC9 0.201 | ZDHHC17 -0.018 | ZDHHC20 -0.016 | ZDHHC5 -0.002 | ZDHHC6 -0.292 | ZDHHC7 isoform 2 -0.363

NC(=O)c1ccc2nc(-c3ccc(Oc4ccc(Cl)cc4)cc3)[nH]c2c1
inactive: YWHAB -0.012 | YWHAQ -0.021 | YWHAZ [1] 0.011 | YY1 0.03 | ZADH2 0.052 | ZBTB17 isoform 2 0.03 | ZBTB21 0.053 | ZBTB43 0.037 | ZC3H18 0.045 | ZC3H8 0.027 | ZC3HC1 -0.034 | ZCCHC9 0.025 | ZDHHC17 -0.046 | ZDHHC20 0.14 | ZDHHC5 0.027 | ZDHHC7 isoform 2 0.022

CS(=O)(=O)N1CCN(Cc2cc3nc(-c4cccc5[nH]ncc45)nc(N4CCOCC4)c3s2)CC1 [pictilisib]
inactive: YWHAB 0.002 | YWHAQ -0.142 | YWHAZ [1] -0.037 | YY1 -0.021 | ZADH2 0.14 | ZBTB21 -0.035 | ZBTB43 0.027 | ZC3H18 -0.019 | ZC3H8 -0.007 | ZC3HC1 -0.003 | ZCCHC9 -0.004 | ZDHHC17 0.021 | ZDHHC20 0.066 | ZDHHC5 0.047 | ZDHHC6 -0.044 | ZDHHC7 isoform 2 0.089

O=C(CCCCCCNC(=O)c1cnc(N(c2ccccc2)c2ccccc2Cl)nc1)NO [citarinostat]
inactive: YWHAB 0.001 | YWHAQ 0.02 | YWHAZ [2] -0.053 | YWHAZ [1] -0.013 | YY1 0.121 | ZADH2 0.106 | ZBTB43 -0.173 | ZC3H18 0.028 | ZC3H8 -0.059 | ZC3HC1 0.125 | ZCCHC9 -0.161 | ZDHHC17 -0.17 | ZDHHC20 -0.028 | ZDHHC5 -0.022 | ZDHHC6 0.149 | ZDHHC7 isoform 2 -0.037

CS(=O)(=O)c1ccc(-c2cnc(N)c(C(=O)Nc3ccccc3)n2)cc1
inactive: YWHAB 0.017 | YWHAQ -0.013 | YWHAZ [1] -0.017 | YY1 -0.061 | ZADH2 -0.063 | ZBTB17 isoform 2 -0.013 | ZBTB21 0.048 | ZBTB43 0.021 | ZC3H18 -0.056 | ZC3H8 0 | ZC3HC1 0.066 | ZCCHC17 -0.069 | ZCCHC9 0.1 | ZDHHC17 -0.005 | ZDHHC20 0.067 | ZDHHC5 0.129

NCC(=O)Nc1ccc(-n2nc(C(F)(F)F)cc2-c2ccc3c(ccc4ccccc43)c2)cc1
inactive: YWHAB -0.007 | YWHAQ 0.457 | YWHAZ [1] 0.084 | YY1 -0.009 | ZADH2 0.017 | ZBTB21 -0.042 | ZBTB43 0 | ZC3H18 -0.012 | ZC3H8 0.036 | ZC3HC1 -0.076 | ZCCHC17 -0.137 | ZCCHC9 -0.013 | ZDHHC17 0.012 | ZDHHC20 0.093 | ZDHHC5 -0.005 | ZDHHC7 isoform 2 -0.056

COc1cc2ncnc(Nc3ccc(F)c(Cl)c3)c2cc1OCCCN1CCOCC1 [gefitinib]
inactive: YWHAB -0.001 | YWHAQ 0.007 | YWHAZ [1] 0.005 | YY1 -0.076 | ZADH2 -0.029 | ZBTB21 -0.125 | ZBTB43 0.025 | ZC3H18 -0.033 | ZC3H8 0.021 | ZC3HC1 0.004 | ZCCHC9 -0.062 | ZDHHC17 0.04 | ZDHHC20 -0.067 | ZDHHC5 0.031 | ZDHHC7 isoform 2 0.062 | ZDHHC8 isoform 3 0.023

CCCS(=O)(=O)Nc1ccc(F)c(C(=O)c2c[nH]c3ncc(-c4ccc(Cl)cc4)cc23)c1F [vemurafenib]
inactive: YWHAB 0.021 | YWHAQ 0.284 | YWHAZ [1] 0.037 | YY1 0.03 | ZADH2 0 | ZBTB21 -0.032 | ZBTB43 0.044 | ZC3H18 -0.025 | ZC3H8 -0.071 | ZC3HC1 0.09 | ZCCHC17 -0.396 | ZCCHC9 -0.11 | ZDHHC17 0.016 | ZDHHC20 0.049 | ZDHHC5 -0.021 | ZDHHC7 isoform 2 -0.016

Cc1ncc(-c2ccnc(Nc3ccc(S(C)(=O)=O)cc3)n2)n1C(C)C
inactive: YWHAB 0 | YWHAQ -0.026 | YWHAZ [1] -0.003 | YY1 -0.207 | ZADH2 0.066 | ZBTB21 0.061 | ZBTB43 0.16 | ZC3H18 -0.162 | ZC3H8 0.036 | ZC3HC1 -0.01 | ZCCHC9 0.005 | ZDHHC17 -0.022 | ZDHHC20 0.022 | ZDHHC5 -0.009 | ZDHHC7 isoform 2 0.059 | ZDHHC8 isoform 3 -0.014

CNC(=O)c1ccccc1Nc1nc(Nc2ccc(N3CCOCC3)cc2OC)ncc1Cl
inactive: YWHAB 0.019 | YWHAQ 0.049 | YWHAZ [1] -0.013 | YY1 -0.046 | ZADH2 -0.051 | ZBTB17 isoform 2 -0.041 | ZBTB21 -0.012 | ZBTB43 -0.007 | ZC3H18 -0.01 | ZC3H8 0.019 | ZC3HC1 0.067 | ZCCHC9 0.058 | ZDHHC17 0.146 | ZDHHC20 0 | ZDHHC5 0.006 | ZDHHC7 isoform 2 -0.016
